Screens deposited in PubChem BioAssay by several laboratories.
Only some compounds are listed: those with a hit (about 6.6% of all), similar ones and a draw of the others.
BoNT-A LC inh2 = blocks Botulinum neurotoxin A light chain protease; inhibition, % at 10 µM; AID 588499; 360,000 compounds, 0.17% hits; multiplex microsphere protease substrate cleavage, flow cytometry
BoNT-F LC inh = inhibitors of Botulinum neurotoxin F light chain protease; Multiplex microsphere protease cleavage assay, flow cytometry; inhibition, % at 10 µM; 360,000 compounds, 0.22% hits; AID 588497; in the data active = inhibition above about 35%, passing the limit was not always enough; inconclusive = no clear call, values can overlap the other calls
Bead autofluor = counter-screen for toxin protease inhibitors: compound fluorescence. fluorescence intensity (no concentration beside the values). compound autofluorescence counterscreen, microsphere flow cytometry; hits give high values. 360,000 compounds, 3.1% hits; in the data active = fluorescence intensity above about 16000; inconclusive = no clear call, values can overlap the other calls
GDH-TPI inh = GDH-TPI coupled enzyme inhibition counter-screen | GDH-TPI coupled enzyme counterscreen, NADH absorbance | inhibition, % at 4.8 µM | 360,000 compounds, 1.2% hits; in the data active = inhibition above about 30%
Anthrax LF inh2 = inhibitors of Bacillus anthracis lethal factor protease; 360,000 compounds, 0.12% hits; inhibition, % at 10 µM; multiplex microsphere protease cleavage assay, LF; P15917
Mtb FBA inh = inhibitors of M. tuberculosis fructose-bisphosphate aldolase. P9WQA3. purified M. tuberculosis FBA, fluorescence read-out. inhibition, % at 1 µM. 360,000 compounds, 2.3% hits; in the data active = inhibition above about 27%
Target sequence (P9WQA3 whole entry, looked up): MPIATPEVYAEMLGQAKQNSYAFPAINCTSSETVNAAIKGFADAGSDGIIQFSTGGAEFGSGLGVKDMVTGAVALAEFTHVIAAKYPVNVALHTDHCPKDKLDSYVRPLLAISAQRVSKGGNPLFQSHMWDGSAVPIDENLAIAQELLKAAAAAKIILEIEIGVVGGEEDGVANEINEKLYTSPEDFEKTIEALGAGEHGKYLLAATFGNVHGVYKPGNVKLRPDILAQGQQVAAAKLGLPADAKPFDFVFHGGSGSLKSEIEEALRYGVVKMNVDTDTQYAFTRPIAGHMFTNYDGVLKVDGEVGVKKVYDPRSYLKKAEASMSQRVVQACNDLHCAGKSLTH
Of the large screens only hits and unclear results are named; the others gave an inactive call. Cut-off read from the data, not from the text of the source, unless noted: active = inhibition above about 30%; inconclusive = no clear call, values can overlap the other calls; inactive = below that.

O=C1c2ccccc2C(=O)N1Cc1ccc2c(c1)OCO2	none
Cc1ccc(NC(=S)N2CCN(S(=O)(=O)c3ccc(F)cc3)CC2)cc1	none
O=S(=O)(c1ccc(Nc2ccc(-c3ccc4c(c3)OCCO4)nn2)cc1)N1CCCC1	GDH-TPI inh 34
CN(Cc1cnn(C)c1)S(=O)(=O)c1cccc([N+](=O)[O-])c1	none
Cc1cc(-c2nc3ncccc3o2)ccc1NC(=O)CC(C)C	Mtb FBA inh active
Cc1occc1-c1nnc(SCC(=O)Nc2nc(-c3ccccc3)cs2)o1	Bead autofluor 19701
Cc1cccc(NC(=S)N2N=CCC2c2ccccc2)c1 (stereo not drawn)	Bead autofluor 17190
O=S(=O)(c1ccc(S(=O)(=O)N(Cc2ccccc2)Cc2ccco2)cc1)N1CCCC1	Bead autofluor 16963
CCCCC(=O)NCCc1ccc(S(N)(=O)=O)cc1	Bead autofluor 16934
COCCn1c(-c2ccc(OC)cc2)c(-c2ccc(OC)cc2)oc1=O	Mtb FBA inh 131
c1ccc(-c2ccc(CN3CCN(c4ncccn4)CC3)cc2)cc1	Bead autofluor 16137
CCC1(c2ccc(Cl)cc2)NC(=O)N(Cc2ccc(C(=O)OC)cc2)C1=O (stereo not drawn)	none
CCCCc1cc(=O)oc2c(CN(C)C)c(O)ccc12	none (no result: Mtb FBA inh)
O=C(COC(=O)/C=C/c1ccc(F)cc1)Nc1ccc(S(=O)(=O)N2CCOCC2)cc1	none
Cc1n(CC(O)COCc2ccccc2)c2ccccc2[n+]1C (stereo not drawn)	Bead autofluor 23714
CCc1ccccc1NC(=O)CN1CCC(NC(=O)COC)CC1	BoNT-A LC inh2 inconclusive, Bead autofluor 23013
CSC1=N/C(=C\c2ccccc2)C(=O)N1C	Bead autofluor 21913
Cc1cccc(OCc2nnc(SCC(=O)N3CCCC3)n2C)c1	Bead autofluor 16407
CC(=O)Nc1nc2ccccc2n1CCN1CCOCC1	BoNT-A LC inh2 inconclusive
CCCCn1c(SCC(=O)Nc2cc(C(F)(F)F)cc(C(F)(F)F)c2)nnc1C(CC)N(C)C (stereo not drawn)	none
Cc1cnc(NC(=O)c2cccc(S(=O)(=O)N3CCOCC3)c2)s1	none
c1ccn2c(c1)nc1c2nc2ccccn21	Bead autofluor 21237, Mtb FBA inh active
CCCc1ccc(-c2cc(C(=O)NN3CCOCC3)c3ccccc3n2)cc1	Bead autofluor 23255
C[C@H]1CN([C@@H](C)CO)C(=O)CCCn2nncc2CO[C@@H]1CN(C)S(=O)(=O)c1ccc(-c2ccccc2)cc1	none
COc1cc(/C=N/n2nnnc2N)ccc1OC(C)=O	none
O=[N+]([O-])c1cc(-c2cnc3ccccc3n2)ccc1Oc1ccc(F)cc1	BoNT-A LC inh2 inconclusive, Bead autofluor 20404
O=[N+]([O-])c1cc(-c2ccc(/C=N/n3cnnc3)o2)ccc1Cl	none
N#C/C(=C\c1ccc(O)c([N+](=O)[O-])c1)C(=O)NCc1ccccc1	Bead autofluor inconclusive, GDH-TPI inh 44
S=c1[nH]nc(CSCCOc2ccc(Cl)cc2Cl)o1	none
CCC1(C)Cc2ccccc2C(=S)N1 (stereo not drawn)	none
COc1cc(C(=O)NCCNC(=O)C2CCCNC2=O)cc(OC)c1OC (stereo not drawn)	BoNT-F LC inh inconclusive
CCc1cc(=O)oc2c3c(cc(OCC(=O)NCCCC(=O)O)c12)OC(C)(C)CC3	Mtb FBA inh active
C/C(=N\N=C(/N)SC1CC(=O)N(c2cccc(Cl)c2)C1=O)c1cccs1 (stereo not drawn)	GDH-TPI inh 40
Cc1c(C(=O)OCc2ccc(F)cc2)sc2nc3n(c(=O)c12)CCC3	none
Cc1cc(=O)oc2cc(NC(=O)CCC(=O)O)ccc12	Mtb FBA inh 197
CCOC(=O)C(=CNNc1c(C)csc1C(=O)OC)C(=O)OCC	none
Nc1nnnn1/N=C/c1ccccc1Cl	none
O=C(Nc1nc(-c2ccccn2)cs1)c1cc2ccccc2o1	none
Cn1c(/C=C/c2ccccc2)nc2ccccc2c1=O	none
CCCNC(=O)Cn1c(=O)/c(=C/c2ccc(-c3ccc([N+](=O)[O-])cc3)o2)s/c1=C\C(=O)C(C)(C)C	BoNT-A LC inh2 32.1, Anthrax LF inh2 33.1
CN(C)CCNc1ncnc2c1ncn2[C@H]1CN(Cc2ccc(-c3ccccc3)cc2)C[C@@H](CO)O1	none
CCC(C(=O)Nc1ccc(S(=O)(=O)Nc2ncccn2)cc1)c1ccccc1 (stereo not drawn)	none
CC1CCCN(Cc2nc3c(c(=O)n(C)c(=O)n3C)n2CC(N)=O)C1 (stereo not drawn)	Bead autofluor 16667
O=C(COC(=O)c1ccccc1O)Nc1cccc2ccccc12	none (no result: BoNT-A LC inh2, BoNT-F LC inh, Bead autofluor, Anthrax LF inh2)
Cn1cc(C(CC(=O)O)C(=O)O)c2ccccc21 (stereo not drawn)	Bead autofluor 23907
COc1ccc(CC(=O)c2c(O)cc(O)cc2O)cc1OC	BoNT-A LC inh2 inconclusive, Bead autofluor 22635
COc1cc(C(=O)Nc2ccc(N3CCCS3(=O)=O)cc2)c([N+](=O)[O-])cc1OC	Bead autofluor 18232
CC(C)CN(Cc1cc2ccccc2[nH]c1=O)C(=O)c1cccnc1	BoNT-A LC inh2 inconclusive, Bead autofluor 22057
COc1cc2cc(C(=O)N3CC(COS(C)(=O)=O)c4ccc(O)cc43)[nH]c2c(OC)c1OC (stereo not drawn)	GDH-TPI inh 39
Cc1cc(-c2nnc(SCC(=O)Nc3nc(-c4ccccc4)cs3)o2)no1	none
CCn1c(SCC(=O)Nc2ccc(C)cc2)nnc1-c1ccc(O)cc1	Bead autofluor 17034
CCOC(=O)c1cnn(-c2nc(-c3ccccc3F)cs2)c1C(F)(F)F	BoNT-A LC inh2 inconclusive, Bead autofluor 19894
COc1cc2c(cc1OC)-c1cc(Nc3ccccc3C)nc(=O)n1CC2	none
CC(C)Cn1c(N)c(C(=O)COC(=O)c2nccnc2N)c(=O)n(C)c1=O	Mtb FBA inh active
CCN(CC)S(=O)(=O)c1ccc(N2CCOCC2)c(NC(=O)Cc2cccc3ccccc23)c1	none
Cc1cccc(OC(=O)C2C(c3ccccc3)C(C(=O)O)C2c2ccccc2)c1 (stereo not drawn)	none
OC(COCc1ccccc1)Cn1cnc2ccccc21 (stereo not drawn)	BoNT-A LC inh2 inconclusive, Bead autofluor 16259
